Screens deposited in PubChem BioAssay by National Center for Advancing Translational Sciences (NCATS).
Compounds with a hit are over-represented: about 12% of the library has one in this group of screens.
HP1b chromo inh – HP1-beta chromodomain-methylated histone interaction inhibition. P83916. AlphaScreen HP1-beta / biotin-H3K9me3 peptide binding. AID 540317. Potency, µM (highest dose often 114 µM), inactives show at the top dose activity change, negative = inhibition, hits mostly inhibitors. 390,000 compounds, 0.56% hits; also: potency is read from the fitted curve at half-maximal effect; nearly all actives have a fitted effect of over 70% in size
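HP1-beta protein (50 nM final) preincubated 30 min at room temperature with biotinylated H3(1-18)K9me3 peptide (50 nM) in PBS pH 7.4, 0.01% Tween-20, then compound added for 30 min. AlphaScreen streptavidin donor/nickel chelate acceptor beads (10 ug/mL final), 30 min dark, luminescence read.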
JMJD2A Tudor inh – blocks the human JMJD2A Tudor domain. O75164. AlphaScreen JMJD2A-Tudor / H3K4me3 peptide binding. Potency, µM (top dose mostly 114 µM), without a hit: at the top dose activity change, negative = inhibition, usual class: inhibitors. 390,000 compounds, 4.4% hits. AID 504339; also: potency is read from the fitted curve at half-maximal effect; % is scaled to controls: 0 for no effect and ±100 for the full control effect; nearly all actives have a fitted effect of over 50% in size
Sfp PPTase inh – blocks B. subtilis Sfp PPTase activity | AID 1490 | Biochemical Sfp PPTase activity, qHTS | 310,000 compounds, 3.5% hits | Q9F4F7 | Potency, µM, without a hit: largest response in the series, negative = inhibition, most hits filed as inhibitors;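 also: the enzyme is Sfp with the accession as filed and its product quenches rhodamine fluorescence; potency is read from the fitted curve at half-maximal effect; 0% = enzyme reaction without inhibitor and -100% = no enzyme wells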
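With Hepes-Na pH 7.6 buffer containing 10 mM MgCl2, Sfp (15 nM) modified BHQ-2-YbbR (12.5 uM) using rhodamine-CoA (5 uM). Two reads 30 minutes apart at 525/598 nm yielded each well's rate.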
BAZ2B block – blocks human BAZ2B | 360,000 compounds, 4.4% hits | Q9UIF8 | AID 504333 | Potency, µM (highest dose often 114 µM), without a hit: top-dose activity change, negative = inhibition, most hits filed as inhibitors | AlphaScreen BAZ2B-H3K14Ac peptide displacement; also: potency is read from the fitted curve at half-maximal effect; % is scaled to controls: 0 for no effect and ±100 for the full control effect; nearly all actives have a fitted effect of over 60% in size
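Multi-concentration screen (max 110 uM) measuring displacement of acetylated histone H3 peptide from BAZ2B by AlphaScreen, using 50 nM protein, 50 nM peptide and 10 ug/mL streptavidin donor plus Ni-chelate acceptor beads.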
L3MBTL1 inh – L3MBTL1 (human) inhibition | AlphaScreen L3MBTL1–H3K9me1 peptide binding | Potency, µM (titrated, usually from 57.1 µM), without a hit: top-dose activity, negative = inhibition, usual class: inhibitors | 230,000 compounds, 0.66% hits | AID 485360; also: potency is read from the fitted curve at half-maximal effect; % is scaled to controls: 0 for no effect and ±100 for the full control effect; nearly all actives have a fitted effect of over 60% in size
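AlphaScreen assay: L3MBTL1 (50 nM final) was preincubated 30 min at room temperature with biotinylated H3(1-15)K9me1 peptide (75 nM final), then 30 min with library compounds; streptavidin donor and nickel chelate acceptor beads (10 ug/mL final) added, 30 min dark.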
G9a inh-1 – inhibitors of human histone lysine methyltransferase G9a | Q96KQ7 | G9a H3K9 monomethylation, AlphaScreen, 2 h | Potency, µM (titrated, usually from 102 µM), inactives show top-dose activity, negative = inhibition, hits mostly inhibitors | 350,000 compounds, 8.8% hits | AID 504332; also: potency is read from the fitted curve at half-maximal effect; % is scaled to controls: 0 for no effect and ±100 for the full control effect; nearly all actives have a fitted effect of over 75% in size
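G9a (20 nM) preincubated 15 min RT with compounds, then 500 nM biotinylated H3K9 peptide and 20 uM SAM added; 2 h RT reaction. Monomethyl-H3K9 product detected by AlphaScreen with anti-H3K9me1 antibody, streptavidin donor and anti-rabbit IgG acceptor beads.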
JMJD2E confirm – confirmation of inhibitors of human JMJD2E demethylase | shares compounds with JMJD2A Tudor inh | Recombinant JMJD2E, FDH-coupled NADH fluorescence (FDH is formaldehyde dehydrogenase) | Potency, µM (highest dose often 56.8 µM), for the others: top-dose activity change, negative = inhibition, usual class: inhibitors | 140 compounds, 93% hits | AID 2677
FDH inh – FDH (Pseudomonas putida) inhibition counter-screen. shares compounds with JMJD2A Tudor inh. FDH enzyme assay, NADH fluorescence kinetic. Potency, µM (top dose mostly 56.7 µM), inactives show at the top dose activity, negative = inhibition, hits mostly inhibitors. 140 compounds, 10% hits
G9a inh-2 – inhibits human G9a histone lysine methyltransferase, hit confirmation; shares compounds with JMJD2A Tudor inh; G9a H3K9 monomethylation, AlphaScreen, 2 h; Potency, µM, usual class: inhibitors; 370 compounds, 89% hits; also: potency is read from the fitted curve at half-maximal effect; nearly all actives have a fitted effect of over 65% in size
RGS4 confirm – inhibits human RGS4, hit validation; shares compounds with JMJD2A Tudor inh; 25 compounds, 80% hits; Potency, µM, hits mostly inhibitors; RGS4 GAP activity, Transcreener GDP fluorescence polarization
An asterisk follows results filed as active; ? = inconclusive; nt = not tested or not shown; [ ] = another dose, or the depositor's remark. Calls follow the shape of the dose curve; as a rule, active = well fitted curve in the direction sought with a large enough effect; inconclusive = small, poorly fitted or top-dose-only effect, or another doubt; inactive = no such curve, though single readings can be large; an effect the other way counts as inactive or inconclusive.

SMILES | HP1b chromo inh | JMJD2A Tudor inh | Sfp PPTase inh | BAZ2B block | L3MBTL1 inh | G9a inh-1 | G9a inh-2 | others
CC(C(=O)NC(=O)NC1CCCCC1)N1CCN(c2ccc(O)cc2)CC1 (stereo not given) | 79µM* | 22µM* | nt | ? | -4% | 1.3µM* | 0.56*
COc1cc(C2Nn3c(nnc3-c3ccccc3OC)S2)ccc1O (stereo not given) | ? | 2.2µM* | ? | -12% | 2% | 0.63µM* | 0.25*
CCOCCOC(=O)c1[nH]c2c(c1C)C(=O)CC(c1ccc(N(C)C)cc1)C2 (stereo not given) | 3% | ? | 10% | ? | -25% | ? | ?
CSCC[C@H](NC(=O)[C@H](CO)NC(=O)[C@H](Cc1ccc(O)cc1)NC(=O)[C@@H](N)CO)C(=O)N[C@@H](CCC(=O)O)C(=O)N[C@@H](Cc1cnc[nH]1)C(=O)N[C@@H](Cc1ccccc1)C(=O)N[C@@H](CCCNC(=N)N)C(=O)N[C@@H](Cc1c[nH]c2ccccc12)C(=O)NCC(=O)N[C@@H](CCCCN)C(=O)N1CCC[C@H]1C(=O)N[C@H](C(=O)NCC(=O)N[C@@H](CCCCN)C(=O)N[C@@H](CCCCN)C(=O)N[C@@H](CCCNC(=N)N)C(=O)N[C@@H](CCCNC(=N)N)C(=O)N1CCC[C@H]1C(=O)N[C@H](C(=O)N[C@@H](CCCCN)C(=O)N[C@H](C(=O)N[C@@H](Cc1ccc(O)cc1)C(=O)N1CCC[C@H]1C(=O)O)C(C)C)C(C)C)C(C)C | nt | nt | -18% | nt | nt | nt | nt
COC(=O)c1ccccc1NC(=O)Cn1c(SC)c(F)cnc1=O | 38% | -4% | -20% | -1% | nt | 0.56µM* | 8.9*
CN(C)c1ccc(CNC(=O)C2CCCN(S(=O)(=O)c3ccc4c(ccn4C)c3)C2)cc1 (stereo not given) | 16%[57 µM] | -9% | nt | -16% | nt | ? | nt
COCc1cc(CN2CCCC2)c(O)c2ncccc12 | 27% | 8.9µM* | 15% | 3.2µM* | 10µM* | ? | nt | JMJD2E confirm=7.9µM*;FDH inh=-25%
c1ccc2c(NC3CC3)nc(-c3ccoc3)nc2c1 | nt | nt | ? | nt | nt | 4%[0.501 µM] | nt | RGS4 confirm=?
O=C1N=C(N2CCOCC2)S/C1=C/c1ccc(-c2ccc(F)cc2)o1 | 37% | -11% | -4% | -23% | -1% | nt | nt
COCOc1cc(OC)ccc1C(=O)/C=C\c1ccc2c(c1)OCO2 | nt | nt | 2% | nt | nt | nt | nt
CCN(CC)c1ccc(NC(=O)COc2ccc(C)cc2)cc1 | -13% | ? | -10% | ? | -21% | 1.4µM* | 2.8*
COc1ccc(N2CCN(c3nc(NC(C)(C)C)nc(N4CCCCC4)n3)CC2)cc1 | ? | ? | -6% | 3.2µM* | -28% | ? | 13*
CN(C)c1ccc(NC(=O)CCCc2ccccc2)cc1 | ? | ? | 22µM* | 45µM* | 0%[11.4 µM] | 1.3µM* | 2.5*
CCN(CC)c1ccc(NC(=O)COC(=O)C23CCC(=O)N2c2ccccc2S3)cc1 (stereo not given) | ? | ? | 63µM* | ? | nt | ? | 5*
Cc1cccc(NC(=O)c2c(NC(=O)c3ccccc3)sc3c2CCCC3)c1 | -7% | 79µM* | nt | 56µM* | nt | 1.3µM* | 2*
Cc1cc2cc(C(c3nnnn3Cc3ccco3)N3CCc4ccccc43)c(=O)[nH]c2cc1C (stereo not given) | -19% | ? | 10µM* | ? | -29% | 11µM* | nt | RGS4 confirm=6.7*
Cn1c(SCC(=O)NC2CCCCC2)nnc1-c1cccc(N)c1 | 29% | -6% | -9% | 7% | -13% | 1.6µM* | 2.8*
CCN1C(=O)[C@H]2[C@@H](c3ccc(-c4ccc(C(C)=O)cc4)cc3)N3CCCC[C@@]3(C(=O)OC)[C@H]2C1=O | 31% | -30% | nt | -22% | 0% | -4%[2.33 µM] | nt
COc1ccccc1-c1nccc(NCc2cnc(C)cn2)n1 | nt | nt | 50µM* | nt | nt | nt | nt | RGS4 confirm=27*
O=C(Nc1ccc(F)c(Cl)c1)c1cc(S(=O)(=O)N2CCCc3ccccc32)ccc1F | 51% | -10% | nt | 12% | nt | 29%[59 µM] | nt
Oc1ccc2ccccc2c1CNc1cnc2ccccc2c1 | -12% | ? | 28µM* | ? | nt | 1.4µM* | 0.5*
Cc1cc(C)cc(N2C(=O)CC(Sc3ncn[nH]3)C2=O)c1 (stereo not given) | ? | ? | 35µM* | -9% | 8% | nt | nt | JMJD2E confirm=6.3µM*;FDH inh=0.28µM*
Cn1ccsc1=NC(=O)c1ccc(S(C)(=O)=O)cc1 | 12% | -2% | 12% | -1% | nt | 18%[59 µM] | nt
O=C(NN1C(=O)/C(=C/c2cccs2)SC1=S)c1ccccc1 | 35% | -6% | -4% | 11% | 8% | 7%[59 µM] | nt
COc1ccccc1NS(=O)(=O)c1cc(NC(=O)c2cnccn2)ccc1N1CCOCC1 | 47% | -14% | -7% | -15% | -7% | nt | nt
SMILES | HP1b chromo inh | JMJD2A Tudor inh | Sfp PPTase inh | BAZ2B block | L3MBTL1 inh | G9a inh-1 | G9a inh-2 | others
COc1ccc(Cl)cc1NC(=O)CN(C)C(=O)c1ccc2c(c1)CC(c1ccccc1)OC2=O (stereo not given) | 10% | ? | nt | -8% | -1% | ? | nt
CCOc1ccccc1N(CC)C(=O)Cn1ncc2c1-c1ccccc1OC2 | 43% | 0% | nt | -10% | nt | 4%[59 µM] | nt
CCOc1cc(CNc2ccccc2SC)ccc1O | nt | nt | 56µM* | 56µM* | nt | ? | 8*
CCOc1cc(CN2CCN(S(=O)(=O)c3ccc(C)cc3)CC2)ccc1OC | ? | 25µM* | nt | 50µM* | nt | 0.89µM* | 32*
COC(=O)c1c[nH]n2c(=O)c(Cl)c(C)nc12 | 13% | -26% | 20% | -6% | 9% | -10% | nt
COc1ccc(C(=O)NCc2nnc(SCC(=O)c3ccc(F)cc3)n2C)cc1OC | 13% | -3% | nt | 9% | 0% | -2%[0.501 µM] | nt
c1ccc(SCc2cn3cccnc3n2)nc1 | 22% | -17% | 15% | -17% | -5% | -30% | nt
Cn1nnnc1SCCCNCc1cc(Br)ccc1OCc1ccccc1 | 41% | -6% | nt | ? | nt | -25%[59 µM] | nt
Cc1ccc(NC(=O)CNc2ccc(OC(C)C)cc2)cc1 | -14% | ? | -2% | 50µM* | nt | 0.79µM* | 7.9*
COc1ccc(NC(=S)Nc2cccc(C(C)=O)c2)cc1OC | -5% | -16% | -24% | ? | -8%[11.4 µM] | ? | nt
COc1ccc(N2CCN(Cc3nc(N)nc(Nc4ccc(C)c(Cl)c4)n3)CC2)cc1 | -48% | 35µM* | -3% | 25µM* | nt | 1.6µM* | 7.1*
COc1ccc(-n2nc(C(=O)N3CCCC(C)C3)c3c4ccccc4n(C)c3c2=O)cc1 (stereo not given) | 21% | -20% | nt | nt | nt | -42%[59 µM] | nt
COc1cc(OC)c2c(-c3ccccc3)cc(=O)oc2c1C(CC(=O)N1CCCC1)c1ccc2c(c1)OCO2 (stereo not given) | -17% | ? | -12% | ? | nt | -4%[59 µM] | nt
COCC(=O)Nc1ccc(N(C)C)cc1 | 27% | -11% | -7% | 3% | 7%[11.4 µM] | 2.5µM* | 3.2*
